Reference: PubChem BioAssay AID504406 (Broad Institute, 2011)
Out of some 320,000 compounds screened, about 190 (0.059%) were called active. The entries come from a sample that favours actives as a whole. Values without a mark were called inactive. Cut-off read from the data, not from the text of the source: active = inhibition above about 10% (passing the limit was not always enough); inconclusive = no clear call, values can overlap the other calls.

target: UDP-galactopyranose mutase (Mycobacterium tuberculosis (strain ATCC 25618 / H37Rv)) (UniProt P9WIQ1); assay: blockers of Mtb UDP-galactopyranose mutase – biochemical, fluorescence polarization, single point, primary screen (AID 504406); conditions: purified UGM, fluorescence polarization probe displacement; at 10 µM; active compounds read high
Sequence (P9WIQ1 whole entry, looked up): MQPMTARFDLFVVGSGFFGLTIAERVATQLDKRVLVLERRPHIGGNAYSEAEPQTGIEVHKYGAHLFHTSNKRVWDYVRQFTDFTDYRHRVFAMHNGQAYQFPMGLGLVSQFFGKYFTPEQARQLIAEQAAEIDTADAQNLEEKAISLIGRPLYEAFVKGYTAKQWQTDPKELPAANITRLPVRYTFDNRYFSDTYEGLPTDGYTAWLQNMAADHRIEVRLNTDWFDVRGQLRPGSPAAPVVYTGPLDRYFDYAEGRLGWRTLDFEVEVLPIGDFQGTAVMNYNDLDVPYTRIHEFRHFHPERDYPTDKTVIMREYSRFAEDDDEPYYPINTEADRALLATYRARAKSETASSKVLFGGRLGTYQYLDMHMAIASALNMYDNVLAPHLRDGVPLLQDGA

| SMILES | inhibition |
| --- | --- |
| CC(CNC(=O)Cn1cnc2c(OCc3ccccc3)ncnc21)c1ccccc1 (centres undefined) | -1.84% |
| CCOc1ccc(CCNC(=O)COC(=O)c2ccc(F)c(S(=O)(=O)N3CCOCC3)c2)cc1OCC | 0.417% |
| O=C(Cc1ccccc1F)NC1CCSc2ccccc21 (centres undefined) | 1.04% |
| CCc1ccc(C(=O)N2CCN(S(=O)(=O)c3sc(C(=O)O)c(C)c3C(=O)O)CC2)cc1 | 2.51% |
| COc1ccc([N+](=O)[O-])cc1NC(=O)c1ccc(N(Cc2ccccc2C)S(C)(=O)=O)cc1 | 0.0791% |
| O=C(OCc1cc(=O)n2ccsc2n1)C1(c2ccc(Cl)cc2)CC1 | -0.701% |
| Cc1ccc(NS(=O)(=O)c2ccc(F)cc2)nc1 | -0.636% |
| CC(C)CNC(=O)C(=O)NCC(c1ccc2c(c1)OCO2)N1CCOCC1 (centres undefined) | -1.37% |
| CCOC(=O)C1(Cc2cccc(OC)c2)CCCN(C(=O)CCSC)C1 (centres undefined) | 1.34% |
| COC(=O)C1(C)CC1(c1ccccc1)c1ccccc1 (centres undefined) | -0.587% |
| COC(=O)C1=C(C(=O)OC)[C@@H]2N(C)c3ccccc3[C@@]23C[C@@H](C(=O)OC)N(C(C)=O)C3=N1 | -0.842% |
| O=C(CSc1nnnn1-c1ccc(O)cc1)N1N=C(c2ccc3ccccc3c2)CC1c1ccccc1 (centres undefined) | -0.544% |
| CCN(CC)CCn1cnc2c1c(=O)n(CCOC(=O)c1cc(OC)c(OC)c(OC)c1)c(=O)n2C | 0.786% |
| CCN(Cc1ccncc1)C(=O)CCc1ccccc1 | -1.33% |
| CCOc1ccccc1-n1c(SCC(=O)N2CCCC2)nnc1-c1ccoc1C | 0.65% |
| O=C(NCc1ccco1)C1CCCN1S(=O)(=O)c1ccccc1C(F)(F)F (centres undefined) | 5.45% |
| CC1CCC2(CC1)NC(=O)N(CC(=O)c1cccn1C)C2=O (centres undefined) | -1.14% |
| Cc1[nH]c2ccccc2c1CCN(Cc1cccs1)C(=S)NC(C)(C)C | 1.01% |
| O=C(NCc1cccnc1)Nc1cccc(NC(=O)NCc2cccnc2)c1F | -4.12% |
| CCOc1cc(C(=O)Nc2ccc(S(=O)(=O)Nc3cnc4ccccc4n3)cc2)cc(OCC)c1OCC | -1.61% |

| SMILES | inhibition |
| --- | --- |
| C=CC[C@@H](CC(=O)NCCO)C(=O)N[C@H](C)COC(=O)[C@@H](CC=C)CC(=O)OC(C)(C)C | -0.634% |
| COc1ccc(CCN2C(=O)c3[nH]nc(-c4ccccc4O)c3C2c2ccc(C)cc2)cc1OC (centres undefined) | 2.57% |
| Oc1ccc2ccc3cccc[n+]3c2c1 | 45.7% (active) |
| COc1ccc(OC)c(C2N(c3ccccn3)C(=O)C3CCCN32)c1 (centres undefined) | -1.67% |
| COCCCNC(NC(=O)c1ccc(C)cc1)C(Cl)(Cl)Cl (centres undefined) | -0.407% |
| O=C(c1ccco1)N1CCN(C(=O)C2CCCN(S(=O)(=O)c3cccc4nsnc34)C2)CC1 (centres undefined) | 1.18% |
| C=C(Br)CN1CCN(CC(=C)Br)CC1 | 2.58% |
| COc1cc(/C=C/C(=O)OCC(=O)NC2CC2)cc(OC)c1OC | 0.117% |
| CCCCN(CC)CCNC(=O)CCNC(=O)Cn1ccc2ccccc2c1=O | 0.375% |
| O=C(C[n+]1cc(Br)cc2ccccc21)c1ccc(F)cc1 | -0.457% |
| CC(C)(C)C1CCC(C(=O)NCC(c2cccs2)N2CCOCC2)CC1 (centres undefined) | 0.328% |
| COc1c(C(=O)N2CCCC2)ccc2ccccc12 | -0.901% |
| COc1cccc(CNS(=O)(=O)c2ccc3c(c2)N(C(C)=O)CCS3)c1 | 0.635% |
| CC(=O)Nc1ccc(NC(=O)C2CCCN2S(=O)(=O)c2cccc(C(F)(F)F)c2)cc1 (centres undefined) | -2.31% |
| O=C(CN1C(=O)c2ccc([N+](=O)[O-])cc2C1=O)Nc1nnc(C2CC2)s1 | 0.737% |
| COc1ccc(S(=O)(=O)N2CCN(C(=O)c3cc(C)oc3C)CC2)cc1 | -0.865% |
| COc1cccc(NC(=S)N(CCc2c(C)[nH]c3ccccc23)Cc2ccco2)c1 | 5.05% |
| COc1ccc(NC(=O)CN(Cc2ccccc2)S(C)(=O)=O)cc1OC | -0.501% |
| CCN1CC=C2C(C#N)=C(N)C(C#N)(C#N)[C@H](c3ccoc3)[C@H]2C1 | 13.1% (active) |
| CC(C)C[C@@H](COc1ccccc1)N1CCN(CC(C)C)CCC1=O | 1.36% |

| SMILES | inhibition |
| --- | --- |
| COc1cccc(NC(=O)Cn2c3ccccc3c3nc4n(c(=O)c32)CCS4)c1 | 0.23% |
| O=C(Nc1ccc([N+](=O)[O-])cc1)OCCc1ccccn1 | -0.463% |
| Cc1ccc(CCn2c3c(c4ccccc42)CN(C)CC3)cn1 | 0.129% |
| COc1cccc(CNC(=O)CCC2CCCN(C(=O)c3ccoc3C)C2)c1 (centres undefined) | -0.384% |
| COc1ccc(OC)c(CCNC(=O)CCn2ccc3cc(S(=O)(=O)N4CCCC4)ccc32)c1 | -0.0435% |
| Cc1ccc(N)cc1-n1c(C)ccc1C | -4.8% |
| CCCCn1c(-c2cccc(C)c2)nc2cc3[nH]c(=O)c(C(C)C)nc3cc21 | -1.53% |
| CCOC(=O)C1(CCOc2ccccc2)CCN(Cc2ccc(C#CCCO)cc2)CC1 | -2.01% |
| Cn1c(=O)cc(OCC(=O)N2CCN(c3ccccc3F)CC2)c2ccccc21 | 0.591% |
| N#Cc1c(N)nc2c3c(sc(=N)c2c1N)NC(=O)CC3c1ccccc1Cl (centres undefined) | 2.45% |
| Cc1cc(C)cc(N(CC(=O)NCC2CCCO2)S(=O)(=O)c2c(C)noc2C)c1 (centres undefined) | -1.07% |
| Cc1ccc(-c2nn(-c3cccc(F)c3)cc2CNCCc2ccncc2)o1 | -3.08% |
| Cc1cccc(N(C)C(=O)CN2C(=O)COc3ccc(S(=O)(=O)N4CCCCCC4)cc32)c1 | -1.26% |
| COc1ccc(CNC(=O)C(=O)NCC2OCCN2C(=O)c2ccc(OC)cc2)cc1 (centres undefined) | -1.77% |
| COc1ccc([N+](=O)[O-])cc1N(CC(=O)Nc1ccccc1C(=O)N1CCOCC1)S(C)(=O)=O | -1.48% |
| CC(=O)N1CC2(C)CN(C(C)=O)CC(C)(C1)C2=O | -1.57% |
| Cc1cc(C)n(CCC(=O)N2CCN(S(=O)(=O)c3ccc(C)c(C)c3)CC2)n1 | -2.44% |
| CCc1ccc(Nc2n[n+](-c3ccccc3)c(-c3cccc(Cl)c3Cl)s2)cc1 | 1.25% |
| COc1ccccc1CCC(=O)OCC(=O)N1CCN(S(=O)(=O)c2ccc(C)cc2C)CC1 | 2.52% |
